Experimental data published in PubChem BioAssay AID431 (Sanford-Burnham Center for Chemical Genomics, 2006).
Hit rate of the full screen: of about 63,000 compounds, about 1,100 (1.7%) were called active. The sample holds actives, similar compounds and a random draw of the others, so the mix is not that of the screen. Entries with a potency or affinity are not part of this list. Values without a mark were called inactive.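 How the source made its calls: active means compounds whose percent cytotoxicity in the single-dose primary screen, scaled between solvent and toxic-drug controls, exceeds 50; inactive means the rest.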

experiment: viability loss of HPDE-C7K cells – cell-based, fluorescence, HTS, primary screen (AID 431); details: HPDE-C7K KRASV12 cells, Alamar Blue viability, 48 h; at 10 µM; hits give high values;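 further: 0% = DMSO solvent wells and 100% = doxorubicin-treated wells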

| Structure (SMILES) | cytotoxicity |
| --- | --- |
| COc1ccc(C(=O)c2ccc(N(C)C)cc2)c(OC)c1 | 56.3% (active) |
| COc1cccc(NC(=O)COC(=O)c2cccnc2)c1 | -8.8% |
| O=C(Nc1ccc2ccccc2c1)c1cccnc1 | 0.5% |
| COc1cc(C2C(C#N)=C(N)Oc3cc(N)ccc32)cc(OC)c1OC (stereo unspecified) | 54.9% (active) |
| O=C(COc1ccccc1)Nc1cccc(-c2nnc(-c3ccccc3)o2)c1 | 8.5% |
| O=C(Nc1ccc(CN2CCOCC2)cc1)c1cc2ccccc2o1 | 5.8% |
| Cc1nc(-c2ccccc2)cc(=O)[nH]1 | 6.9% |
| COc1ccccc1-n1cnc2cc(NC(C)=O)ccc21 | -14.9% |
| COc1ccc2cc(CN(CCc3ccccc3)Cc3nnnn3Cc3ccco3)c(=O)[nH]c2c1 | 33.5% |
| COc1ccc(-n2nnnc2-c2cccnc2)cc1 | 0.7% |
| c1ccc(Cn2nnc3c(N4CCCCCC4)ncnc32)cc1 | -2.6% |
| Cc1cccc(OCC(O)Cn2c(NCc3cccnc3)nc3c2c(=O)[nH]c(=O)n3C)c1 (stereo unspecified) | -23.4% |
| O=C(NCC12CC3CC(CC(C3)C1)C2)c1nc2ncccn2n1 | 7.1% |
| CSc1nnc(-c2sc3cc(Cl)ccc3c2Cl)n1C | -20.3% |
| CCOC(=O)c1c(CNCCN(CC)CC)n(C)c2cc(Br)c(OC)cc12 | 71.2% (active) |
| CCc1nnc(NC(=O)c2cnccn2)s1 | -15.3% |
| COc1ccc(S(=O)(=O)N(C)CC(=O)NC2CC2)cc1 | -20.5% |
| CS(=O)(=O)N(CC(=O)NCc1ccc2c(c1)OCO2)Cc1ccc(Cl)cc1 | -14.6% |
| Cc1c(NC(=O)Nc2cccc(Cl)c2)c(=O)n(-c2ccccc2)n1C | -10.4% |
| CC1=Nn2c(nnc2-c2n[nH]c3c2CCC3)SC1 | -0.7% |
| COc1ccc(-c2[nH]ncc2-c2cnn(-c3ccccc3)c2)c(O)c1 | 2.7% |
| COc1cccc(-c2nn(-c3ccccc3)cc2CO)c1 | 7.7% |
| COc1ccc2nc(C)[nH]c(=O)c2c1 | 0.4% |
| CCc1ccc(-c2nc(CN3CCCC(C(=O)NCCc4ccc(OC)c(OC)c4)C3)c(C)o2)cc1 (stereo unspecified) | 5.5% |
| Cc1cc(N2CCN(C(c3ccccc3)c3ccc(Cl)cc3)CC2)n2ncnc2n1 (stereo unspecified) | 8.1% |
| O=C(OCCN(C1=NS(=O)(=O)c2ccccc21)c1ccc(Cl)cc1)c1ccco1 | -16.8% |

| Structure (SMILES) | cytotoxicity |
| --- | --- |
| Cc1cc(C(=O)CSc2nc3ccccc3n2CCC#N)c(C)n1Cc1cccs1 | -13.5% |
| CCOc1ccccc1OCC(=O)O | 6.8% |
| C#CCOC(=O)CCC(=O)Nc1cc(OC)nc(OC)n1 | -8% |
| O=C(Nc1ccc(-c2noc(-c3cccs3)n2)cc1)c1cccnc1 | 52.5% (active) |
| CCOC(=O)c1ccc(NC(=O)CCc2nc(-c3ccc(Cl)cc3)no2)cc1 | 0.1% |
| Cc1csc(NC(=O)CSc2ncnc3c2cnn3-c2ccccc2Cl)n1 | 31.8% |
| O=C(Nc1ccc(N2CCN(c3ccc(O)cc3)CC2)cc1)Oc1ccccc1 | 65.7% (active) |
| CC(C)OC(=O)CSc1nnc(-c2ccc(Cl)cc2Cl)n1N | -9.9% |
| O=c1oc2ccccc2n1CCn1c2ccccc2c2nc3ccccc3nc21 | 14.9% |
| Cc1cc(C)n(-c2nc(Nc3ccccc3)nc(-n3nc(C)cc3C)n2)n1 | 9.6% |
| CC(=O)Nc1ccc(NC(C)=O)s1 | -16.5% |
| Cc1ccc(SC/C(O)=C(\C#N)c2nc3ccccc3s2)cc1 | 79.7% (active) |
| CCC(=O)O[C@@H]1CC(=O)O[C@H](C)CC=CC=C[C@@H](O)[C@H](C)C[C@H](CC=O)[C@H](O[C@H]2O[C@H](C)[C@@H](O[C@H]3C[C@@](C)(O)[C@@H](OC(=O)CC)[C@H](C)O3)[C@H](N(C)C)[C@H]2O)[C@H]1OC | -0.4% |
| Cc1c(C(=O)N2CCOCC2)[nH]c2c1C(=O)CC(c1ccccc1Cl)C2 (stereo unspecified) | 55.9% (active) |
| CC1(C)CC(=O)C(C=Nc2ccc3[nH]ncc3c2)=C(O)C1 | 14.8% |
| CCCCCCCC(=O)OCC(=O)[C@@]1(O)CC[C@H]2[C@@H]3CCC4=CC(=O)CC[C@]4(C)[C@H]3[C@@H](O)C[C@@]21C | -2.2% |
| Nc1cccc(-c2nc3ccc(N)cc3s2)c1 | 50.7% (active) |
| Cc1onc(-c2ccccc2Cl)c1C(=O)NCc1ccc(S(N)(=O)=O)cc1 | -0.7% |
| Cc1cc(=S)n(-c2ccccc2)n1C | -7.8% |
| CCCC(=O)CN1C(=O)C2(OCCO2)c2ccccc21 | -6.1% |
| CS(=O)(=O)c1ccc2nc(NC(=O)CC3CCCC3)sc2c1 | -9% |
| CC(C)(C)NC(=O)Nc1ccccc1C(N)=O | -1.1% |
| Cc1cc(=O)[nH]c2ccccc12 | -5.7% |
| Cn1c(=O)c2c(nc(NCCCN3CCOCC3)n2Cc2ccc(Cl)cc2Cl)n(C)c1=O | 0.9% |
| CCCNC(=O)c1[nH]c(C)c(C(C)=O)c1C | 7.9% |
| CCSc1nc2sc3c(c2c2nnc(SCC(=O)NCc4ccco4)n12)CCCC3 | 8.1% |

| Structure (SMILES) | cytotoxicity |
| --- | --- |
| N#CC1=C2SCN(Cc3ccccc3)CN2C(=O)CC1c1cccs1 (stereo unspecified) | -0.4% |
| O=C(Nc1ccc(N2CCN(C(=O)c3ccco3)CC2)c(Cl)c1)c1c(F)c(F)c(F)c(F)c1F | 103% (active) |
| O=S(=O)(Nc1ccc2c(c1)OCCO2)c1ccc2oc3ccccc3c2c1 | 73% (active) |
| CC1Cn2c(nnc2-c2cccc(Cl)c2)S1 (stereo unspecified) | 3.6% |
| Cc1cc2nc(NC3=NCN(Cc4ccc5c(c4)OCO5)CN3)nc(C)c2cc1C | 90% (active) |
| O=C(NCCc1ccc(Cl)cc1)C1CCN(S(=O)(=O)N2CCCC2)CC1 | -2.3% |
| Oc1ccccc1Nc1nc(NCC2CCCO2)c2ccccc2n1 (stereo unspecified) | 12.1% |
| c1ccc(Sc2nc(N3CCCCC3)nc(N3CCCCC3)n2)nc1 | -16.3% |
| O=C(CCN1CCCC1)Nc1cccc(Br)c1 | 3.2% |
| COC(=O)/C=C1\NCCSC1=O | 35.9% |
| Cc1ccc(C(=O)CSc2nnc(CNc3nc(-c4ccccc4)cs3)n2C)cc1 | 4.1% |
| Cc1ccc(C(=O)NCCCC(=O)O)o1 | -5% |
| COC(=O)c1ccc(CSc2nnc(Nc3ccccc3OC)s2)o1 | 44.9% |
| CN(C)CCNc1nc(-c2ccco2)c2c(c1C#N)CC(C)(C)OC2 | -0.3% |
| COc1cc(-c2c(C#N)c(N)nc3c2c(C)nn3-c2ccc(C)c(C)c2)cc(OC)c1OC | 57.8% (active) |
| O=C(O)c1cc(NCc2c(F)cccc2Cl)ccc1N1CCOCC1 | -14.3% |
| COC(=O)c1ccc(C(=O)OC)c(NS(C)(=O)=O)c1 | -2.8% |
| CSc1nc(N)nc(SCC(=O)C23CC4CC(CC(C4)C2)C3)c1C#N | 76.6% (active) |
| O=S(=O)(NCc1cn2ccsc2n1)c1ccc2c(c1)OCCO2 | 4.2% |
| COc1ccc(OC)c(NC(=O)CN2CCC(C(=O)c3ccc(C)cc3)CC2)c1 | 4.8% |
| CCn1c2ccccc2c2cc(/C=N/n3cnnc3)ccc21 | 16.2% |
| CCC(C)N(C(=O)COC(=O)Cc1n[nH]c(=O)c2ccccc12)C1CCS(=O)(=O)C1 (stereo unspecified) | -29.5% |
| CC(=O)Nc1ccc(NC(=O)c2ccccc2F)cc1 | 8.8% |
| CCN1C(=O)C2C(c3ccc(O)c(OC)c3)NC(C)(C(=O)OC)C2C1=O (stereo unspecified) | 9.8% |
| COc1ccccc1NC(=O)c1ccc(Cl)c(S(=O)(=O)N2CCOCC2)c1 | -3.3% |
| Cc1cc(N2CCN(c3cccc(C(F)(F)F)c3)CC2)n2ncnc2n1 | -14.7% |

| Structure (SMILES) | cytotoxicity |
| --- | --- |
| c1cn2cc(CN3CCOCC3)nc2s1 | -3.4% |
| CC1(C)Cc2c(c(N3CCCC3)nc3sc4c(N5CCN(CCO)CC5)ncnc4c23)CO1 | 67.8% (active) |
| CCOC(=O)c1sc(NCCNc2nc(C)c(C(=O)OCC)s2)nc1C | 1% |
| CSc1nc(N2CCN(CCO)CC2)c2sc3nc(-c4ccco4)c4c(c3c2n1)CCC4 | 4.4% |
| O=C(Nc1ccc(N2CCOCC2)cc1)c1ccc2nc(-c3ccco3)c(-c3ccco3)nc2c1 | -26.4% |
| Cc1ccc(C(=O)Nc2ncc(Cc3ccc(F)cc3)s2)o1 | 61.5% (active) |
| O=S(=O)(c1ccc(S(=O)(=O)N2CCCC2)cc1)N1CCCCCC1 | -15% |
| C=CCn1cnc2c(c1=O)c1nc3ccccc3nc1n2Cc1ccccc1 | -3.7% |
| O=S(=O)(Nc1ccc(S(=O)(=O)N2CCOCC2)cc1)c1ccccc1 | 7.6% |
| O=C(CSC1=Nc2ccccc2C2=NC(CC(=O)NCc3ccco3)C(=O)N12)NCC1CCCO1 (stereo unspecified) | -7.9% |
| Cc1ccc2nc(N3CCC(C(=O)O)CC3)nc(-c3ccccc3)c2c1 | 1% |
| COc1cc(C(=O)Nc2ccccn2)cc(OC)c1OC | 21.5% |
| Cc1cccc2cc(C(c3nnnn3CC3CCCO3)N3CCc4ccccc4C3)c(=O)[nH]c12 (stereo unspecified) | -7.5% |
| CCCCOc1ccccc1C1CC(=O)NC2=C1C(=O)CCC2 (stereo unspecified) | 60.3% (active) |
| Cc1cccc(S(=O)(=O)C(C#N)c2nc3ccccc3nc2N2CCCC2)c1 (stereo unspecified) | -13.4% |
| CN1CCN(c2ncnc3c2[nH]c2ccc(F)cc23)CC1 | 5.5% |
| c1ccc2c(c1)[nH]c1c(NCC3CCCO3)ncnc12 (stereo unspecified) | 6.1% |
| COc1ccc(C2C(C#N)=C(N)Oc3cc(O)ccc32)cc1OC (stereo unspecified) | -2.6% |
| CC1CCCN(S(=O)(=O)c2cccc(-c3cn4cccnc4n3)c2)C1 (stereo unspecified) | -3% |
| O=C(Cn1nnc(-c2ccccc2F)n1)Nc1ccc(S(=O)(=O)NC2CCCC2)cc1 | -26.3% |
| Cc1cc(NCCOCCO)n2ncc(-c3ccc(Cl)cc3)c2n1 | 75.4% (active) |
| CCCN(C#N)c1nc(NCC)nc(NC(C)C)n1 | -9.4% |
| COc1ccc(O)c(-c2[nH]ncc2C(=O)c2ccccc2C)c1 | 2.7% |
